The supplement of paper PMC9948646

What follows are molecules tested on gramicidin D channels in DC22:1PC lipid vesicles (bilayer-modifying potency) (assay: initial Tl+ fluorescence quench rate relative to no-drug control (NormRate, gramicidin monomer-dimer shift) (ratio (fold of control)); higher = stronger bilayer-modifying effect (equilibrium shifted toward conducting dimers), active = 1.5 or more). Conditions: 10 µM; lipid concentration 50 µM; temperature: 25 °C.
Protocol: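 Stopped-flow fluorescence quench assay: ANTS-loaded DC22:1PC large unilamellar vesicles doped with gramicidin D (1:2000), 50 µM lipid, equilibrated 10 min with 10 µM drug (0.1% DMSO), mixed with Tl+ quench buffer at 25°C. Initial quench rate (Tl+ influx) was fitted with a modified stretched exponential and normalised to the no-drug control rate (NormRate); duplicates from two independent LUV preparations (triplicates for 7 drugs).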

Row | SMILES | initial Tl+ fluorescence quench rate
1 | [H]/N=C(\N)N[C@H]1[C@@H](O)[C@@H](O)[C@H](O[C@H]2O[C@H](C)[C@](O)(C=O)[C@H]2O[C@H]2O[C@@H](CO)[C@@H](O)[C@@H](O)[C@@H]2NC)[C@@H](N/C(N)=N/[H])[C@H]1O | 1.05 (inactive)
2 | Clc1cccc([C@@H](c2ccc(CN3CCNCC3)cc2)n2ccnc2)c1 | 1.17 (inactive)
3 | CN(C)c1cc(NC(=O)Nc2ccccc2)c2ccccc2n1 | 1.74 (active)
4 | CCc1cc(=O)n(C)c(S[C@H](C)C(=O)Nc2ccc(F)cc2)n1 | 1.15 (inactive)
5 | COc1ccc(C2(C(=O)Nc3ccc(Br)cc3)CCCC2)cc1 | 1.14 (inactive)
6 | Nc1ncnc2c1ncn2C[C@@H](O)[C@@H](O)C(=O)O | 1.05 (inactive)
7 | COc1cc(NC(=O)Cc2nn(C)c(=O)c3ccccc23)ccc1Cl | 1.11 (inactive)
8 | Cc1ccc(S(=O)(=O)n2cc(-c3ccnc(N)c3)c3cc(Br)cnc32)cc1 | 2.5 (active)
9 | Cc1ccc2oc(-c3cc(NC(=O)Cc4ccccc4)ccc3Cl)nc2c1 | 1.18 (inactive)
10 | O=C(C1CCN(c2nnc(-n3cccc3)s2)CC1)N1CCC(Cc2ccccc2)CC1 | 1.24 (inactive)
11 | C[C@H]1CCCCN1C(=O)NCCc1coc(-c2ccc(F)cc2)n1 | 1.06 (inactive)
12 | CC[C@H](CO)NCCN[C@H](CC)CO | 1.02 (inactive)
13 | Cc1nnc(NCc2cccc(Cl)c2)c2ccccc12 | 1.05 (inactive)
14 | CCOc1ccc2cc(-c3nn(CC4CCN(C)CC4)c4ncnc(N)c34)ccc2c1 | 1.16 (inactive)
15 | CC(C)(C(=O)Nc1ccc(F)cc1)n1cc(-c2ccccc2F)cn1 | 1.42 (inactive)
16 | Nc1ncc(-c2ccc(C(F)(F)F)nc2)cc1-c1ccc(C(F)(F)F)nc1 | 1.08 (inactive)
17 | COc1cc(C2=NCCN2)ccc1-c1cn(-c2cccc(C3=NCCN3)c2)nn1 | 1.01 (inactive)
18 | FC(F)(F)c1cc(NCCc2ccccc2)nc(-c2ccccn2)n1 | 1.31 (inactive)
19 | Cc1cc(OCC(=O)Nc2ccc(C(C)C)cc2)n(C)c(=O)c1C#N | 1.25 (inactive)

Row | SMILES | initial Tl+ fluorescence quench rate
20 | CC(=O)Oc1ccccc1C(=O)Nc1ncc([N+](=O)[O-])s1 | 1.05 (inactive)
21 | FC(F)(F)c1cccc(-c2nc3c(NCc4ccncc4)nccc3[nH]2)c1 | 1.76 (active)
22 | CCCNC(=O)N1CCC2(CC1)CC(=O)c1cc(C)ccc1O2 | 1.15 (inactive)
23 | C[C@H]1CS(=O)(=O)CCN1/N=C/c1ccc([N+](=O)[O-])o1 | 1.02 (inactive)
24 | O=C(Nc1nnc(-c2ccc(Cl)cc2)o1)c1cccc(C(F)(F)F)c1 | 1.07 (inactive)
25 | COc1ccc(Nc2ccccc2NC(=O)c2ccc(O)nc2)cc1 | 1.03 (inactive)
26 | O=C(NC1CC1)c1ccc(CSCc2ccccc2Cl)o1 | 1.35 (inactive)
27 | N#Cc1ccc(-c2cnc(N)c(-c3ccc(C(N)=O)cc3)n2)cc1 | 1.28 (inactive)
28 | OCc1ccc(-c2cncc(Nc3cccc(Cl)c3)c2)cc1 | 2.64 (active)
29 | c1ccc(C[C@@H]2CN(c3nccc(Oc4ccc(-n5ccnc5)cc4)n3)CCN2)cc1 | 1.26 (inactive)
30 | CO[C@H]1/C=C/O[C@@]2(C)Oc3c(C)c(O)c4c(O)c(/c(=C/NN5CCN(C)CC5)c(O)c4c3C2=O)=N\C(=O)/C(C)=C\C=C/[C@H](C)[C@H](O)[C@@H](C)[C@@H](O)[C@@H](C)[C@H](OC(C)=O)[C@@H]1C | 1.34 (inactive)
31 | FC(F)(F)c1cnc(Sc2nnc(-c3ccncc3)o2)c(Cl)c1 | 1.23 (inactive)
32 | COc1cc(-c2cc(-c3ccc(S(C)(=O)=O)cc3)cnc2N)ccc1O | 1.09 (inactive)
33 | C[C@H](C(N)=O)N1CCCC[C@H]1c1ccc(OCc2cccc(F)c2)cc1 | 1.21 (inactive)
34 | Cc1ccc(S(=O)(=O)Nc2ccc(CN3CCN(C(=O)c4cccc(C#N)c4)CC3)cc2)cc1 | 1.5 (active)
35 | [H]/N=C(\Nc1ccc(Cl)cc1)Nc1nc(C)cc(NCCc2ccccc2)n1 | 3.21 (active)
36 | Cc1cc(Cl)c(S(=O)(=O)N2CCCC2)cc1OCC(=O)NC1CCCCC1 | 1.19 (inactive)
37 | CC(C)(C)n1nc(Cc2cccc3ccccc23)c2c(N)ncnc21 | 2.86 (active)
38 | [H]/N=C(/N)Nc1ccc(-c2ccc(-c3ccc(N/C(N)=N/[H])cc3Cl)o2)c(Cl)c1 | 1.53 (active)
